About 79,000 compounds went through this panel and 15% of them were active in at least one assay; those are over-represented in the sample as a whole. Values without a mark were called inactive. Active and inactive are the calls of the source. Rule as the data show it: active = growth inhibition above about 70%; inactive = the rest.

Assay [1] in a line: NCI Yeast Anticancer Drug Screen. Data for the rad50 strain (AID 155).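 Also: 0% = growth of vehicle-only cultures of the same strain.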 The conditions noted are these: S. cerevisiae rad50 strain growth inhibition, active compounds read high. In outline: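 Compounds were tested on a yeast strain with an engineered DNA damage repair alteration; the reported value is growth inhibition normalised to vehicle treatment.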
Assay [2] can be described thus: NCI Yeast Anticancer Drug Screen. Data for the mec2-1 strain (AID 157). The conditions noted are these: S. cerevisiae mec2-1 strain, active compounds read high. In outline: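 Readout is yeast growth inhibition, normalised to vehicle-treated controls, in the mec2-1 strain exposed to compound.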
The nature of assay [3]: NCI Yeast Anticancer Drug Screen. Data for the sgs1 mgt1 strain (AID 161).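 Also: 0% = growth of cultures given vehicle only.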 The conditions noted are these: S. cerevisiae sgs1 mgt1 strain, active compounds read high. In outline: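 This yeast growth screen uses a strain with defined DNA-repair lesions; compound-treated growth is compared with vehicle-treated growth.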
Assay [4] is described as follows: NCI Yeast Anticancer Drug Screen. Data for the cln2 rad14 strain (AID 165).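 Also: 0% = growth equal to vehicle treated cultures.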 The conditions noted are these: S. cerevisiae cln2 rad14 strain, active compounds read high. In outline:
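Relative to vehicle controls, growth inhibition of compound-treated cln2 rad14 yeast was recorded.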

Assay [5] is described as follows: NCI Yeast Anticancer Drug Screen. Data for the bub3 strain (AID 167). Conditions: S. cerevisiae bub3 mutant strain, active compounds read high. In outline:
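Growth of a checkpoint-deficient yeast mutant is measured after compound exposure. Values represent inhibition relative to vehicle.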

Assay [6] can be described thus: NCI Yeast Anticancer Drug Screen. Data for the mlh1 rad18 strain (AID 175). The conditions noted are these: S. cerevisiae mlh1 rad18 strain growth inhibition, active compounds read high. In outline: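 Test agents were incubated with a yeast strain of defined genotype (DNA damage repair defect). Inhibition of growth was derived by comparison with vehicle-exposed cultures.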

[7] abbreviates: at 5.0 µM (retest, dose inferred, filed as 0.5).
[8] abbreviates: at 50.0 µM (retest, dose inferred, filed as 5.0).

As to `CC(C)CC(NC(=O)SCc1ccccc1)C(=O)O` (stereo not given), the growth inhibition in assay [1] (setting [7]) was -2%; in assay [1] (setting [8]) it was 35%; in assay [1] (at 50.0 µM), 3.35%; in assay [2] (setting [7]), -12%; in assay [2] (setting [8]), -5%; in assay [2] (at 50.0 µM), 1.6%. In addition, the growth inhibition is -1% in assay [3] (setting [7]); -1% in assay [3] (setting [8]); 3% in assay [3] (at 50.0 µM); 5% in assay [4] (setting [7]); 8% in assay [4] (setting [8]); 15.4% in assay [4] (at 50.0 µM). For the same compound, the growth inhibition was 2% in assay [5] (setting [7]); 1% in assay [5] (setting [8]); -5.95% in assay [5] (at 50.0 µM); 3% in assay [6] (setting [7]); 24% in assay [6] (setting [8]); 14.8% in assay [6] (at 50.0 µM).
Take `CCOC(=O)C(CC)(CCc1ccccc1[N+](=O)[O-])C(=O)OCC`: the growth inhibition in assay [1] (setting [7]) is 8%; in assay [1] (setting [8]), -24%; in assay [1] (at 50.0 µM), 61.2%; in assay [2] (setting [7]), -3%; in assay [2] (setting [8]), -2%; in assay [2] (at 50.0 µM) it was -6.6%. Moreover, the growth inhibition in assay [3] (setting [7]) is 9%; in assay [3] (setting [8]), 37%; in assay [3] (at 50.0 µM), 39.2%; in assay [4] (setting [7]), 0%; in assay [4] (setting [8]) it was -17%; in assay [4] (at 50.0 µM), -18.1%. For the same compound, the growth inhibition is 6% in assay [5] (setting [7]); 24% in assay [5] (setting [8]); 75.9% (active) in assay [5] (at 50.0 µM); 17% in assay [6] (setting [7]); 13% in assay [6] (setting [8]); 60.9% in assay [6] (at 50.0 µM).
For `S=C(Nc1ccccc1)N(Cc1ccccc1)c1ccccc1`, the growth inhibition in assay [1] (setting [7]) is -7%; in assay [1] (setting [8]) it was 51%; in assay [1] (at 50.0 µM), 62%; in assay [2] (setting [7]), 10%; in assay [2] (setting [8]) it was 57%; in assay [2] (at 50.0 µM), 28.6%. Besides, the growth inhibition is -7% in assay [3] (setting [7]); 50% in assay [3] (setting [8]); 46.2% in assay [3] (at 50.0 µM); -8% in assay [4] (setting [7]); 8% in assay [4] (setting [8]); 32.5% in assay [4] (at 50.0 µM). Further, the growth inhibition in assay [5] (setting [7]) is 3%; in assay [5] (setting [8]), 42%; in assay [5] (at 50.0 µM), 65.9%; in assay [6] (setting [7]), 4%; in assay [6] (setting [8]) it was 72% (active); in assay [6] (at 50.0 µM), 48.7%.
For `Oc1c(Cl)cc(Cl)c(Cc2c(Cl)cc(Cl)c(O)c2Cl)c1Cl`, the growth inhibition was 98% (active) in assay [1] (setting [7]); 97% (active) in assay [1] (setting [8]); 65.8% in assay [1] (at 50.0 µM); 98% (active) in assay [2] (setting [7]); 98% (active) in assay [2] (setting [8]); 3.5% in assay [2] (at 50.0 µM). In addition, the growth inhibition in assay [3] (setting [7]) is 98% (active); in assay [3] (setting [8]), 99% (active); in assay [3] (at 50.0 µM), -10.2%; in assay [4] (setting [7]), 98% (active); in assay [4] (setting [8]), 97% (active); in assay [4] (at 50.0 µM), 19.5%. The growth inhibition was 97% (active) in assay [5] (setting [7]); 97% (active) in assay [5] (setting [8]); -3.05% in assay [5] (at 50.0 µM); 99% (active) in assay [6] (setting [7]); 96% (active) in assay [6] (setting [8]); 46.6% in assay [6] (at 50.0 µM).
For the compound `S=C(N/N=C(/c1ccccc1)c1ccccn1)N1CCCCC1`, the growth inhibition was 58% in assay [1] (setting [7]); 98% (active) in assay [1] (setting [8]); 80.2% (active) in assay [1] (at 50.0 µM); 27% in assay [2] (setting [7]); 98% (active) in assay [2] (setting [8]); 86.3% (active) in assay [2] (at 50.0 µM). For the same compound, the growth inhibition in assay [3] (setting [7]) was 66%; in assay [3] (setting [8]), 98% (active); in assay [3] (at 50.0 µM), 88.2% (active); in assay [4] (setting [7]), 30%; in assay [4] (setting [8]) it was 97% (active); in assay [4] (at 50.0 µM), 89% (active). Further, the growth inhibition was 54% in assay [5] (setting [7]); 97% (active) in assay [5] (setting [8]); 90.2% (active) in assay [5] (at 50.0 µM); 83% (active) in assay [6] (setting [7]); 98% (active) in assay [6] (setting [8]); 90.8% (active) in assay [6] (at 50.0 µM).
Take `O=C(NCCCl)N1CCC(CN=c2cc3n(-c4ccc(Cl)cc4)c4ccccc4nc-3cc2Nc2ccc(Cl)cc2)CC1`: the growth inhibition in assay [1] (setting [7]) is -33%; in assay [1] (setting [8]) it was 99% (active); in assay [1] (at 50.0 µM) it was 98.6% (active); in assay [2] (setting [7]) it was -5%; in assay [2] (setting [8]) it was 99% (active); in assay [2] (at 50.0 µM), 98.5% (active). The growth inhibition in assay [3] (setting [7]) is -22%; in assay [3] (setting [8]), 99% (active); in assay [3] (at 50.0 µM), 98.7% (active); in assay [4] (setting [7]) it was -56%; in assay [4] (setting [8]), 99% (active); in assay [4] (at 50.0 µM) it was 98.3% (active). The growth inhibition in assay [5] (setting [7]) was -11%; in assay [5] (setting [8]), 99% (active); in assay [5] (at 50.0 µM) it was 98.4% (active); in assay [6] (setting [7]), -34%; in assay [6] (setting [8]), 98% (active); in assay [6] (at 50.0 µM), 99% (active).
As to `CC(=O)N(C)C1=C(Sc2ccc(C)cc2)C(=O)c2ccccc2C1=O`, the growth inhibition in assay [1] (setting [7]) is 95% (active); in assay [1] (setting [8]), 99% (active); in assay [1] (at 50.0 µM), 99.5% (active); in assay [2] (setting [7]), 97% (active); in assay [2] (setting [8]) it was 100% (active); in assay [2] (at 50.0 µM), 99.7% (active). The growth inhibition in assay [3] (setting [7]) was 93% (active); in assay [3] (setting [8]) it was 100% (active); in assay [3] (at 50.0 µM) it was 99.8% (active); in assay [4] (setting [7]), 83% (active); in assay [4] (setting [8]) it was 99% (active); in assay [4] (at 50.0 µM), 99.5% (active). The growth inhibition in assay [5] (setting [7]) was 99% (active); in assay [5] (setting [8]), 99% (active); in assay [5] (at 50.0 µM) it was 99.6% (active); in assay [6] (setting [7]) it was 95% (active); in assay [6] (setting [8]), 99% (active); in assay [6] (at 50.0 µM), 99.7% (active).
Regarding `COC(=O)CC1(O)c2cc(OC)c3cccc(OC)c3c2CCC1(C)C(=O)OC` (stereo not given), the growth inhibition in assay [1] (setting [7]) was 88% (active); in assay [1] (setting [8]), 97% (active); in assay [1] (at 50.0 µM), 92.9% (active); in assay [2] (setting [7]), 91% (active); in assay [2] (setting [8]), 99% (active); in assay [2] (at 50.0 µM) it was 88.8% (active). For the same compound, the growth inhibition is 85% (active) in assay [3] (setting [7]); 99% (active) in assay [3] (setting [8]); 95.2% (active) in assay [3] (at 50.0 µM); 80% (active) in assay [4] (setting [7]); 97% (active) in assay [4] (setting [8]); 96% (active) in assay [4] (at 50.0 µM). The growth inhibition in assay [5] (setting [7]) was 83% (active); in assay [5] (setting [8]), 98% (active); in assay [5] (at 50.0 µM), 88.5% (active); in assay [6] (setting [7]) it was 92% (active); in assay [6] (setting [8]), 98% (active); in assay [6] (at 50.0 µM) it was 94.8% (active).
`CC(C)(C)Oc1ccc(CC(NC(=O)OCC2c3ccccc3-c3ccccc32)C(=O)O)cc1` (stereo not given): the growth inhibition in assay [1] (setting [7]) was 9%; in assay [1] (setting [8]), 95% (active); in assay [1] (at 50.0 µM), 90.6% (active); in assay [2] (setting [7]), -11%; in assay [2] (setting [8]) it was 97% (active); in assay [2] (at 50.0 µM), 93.2% (active). The growth inhibition in assay [3] (setting [7]) was -9%; in assay [3] (setting [8]), 98% (active); in assay [3] (at 50.0 µM), 90.5% (active); in assay [4] (setting [7]) it was 33%; in assay [4] (setting [8]), 96% (active); in assay [4] (at 50.0 µM), 91.7% (active). The growth inhibition in assay [5] (setting [7]) was -7%; in assay [5] (setting [8]), 97% (active); in assay [5] (at 50.0 µM), 89.2% (active); in assay [6] (setting [7]) it was -3%; in assay [6] (setting [8]), 96% (active); in assay [6] (at 50.0 µM), 90.3% (active).
For `CC1(C)C=CC2=C(O1)C(=O)c1ccccc1C2=O`, the growth inhibition in assay [1] (setting [7]) was 9%; in assay [1] (setting [8]) it was 76% (active); in assay [1] (at 50.0 µM) it was 39.6%; in assay [2] (setting [7]) it was 8%; in assay [2] (setting [8]) it was 77% (active); in assay [2] (at 50.0 µM), -0.85%. Besides, the growth inhibition in assay [3] (setting [7]) is 18%; in assay [3] (setting [8]), 88% (active); in assay [3] (at 50.0 µM) it was 73.2% (active); in assay [4] (setting [7]) it was -7%; in assay [4] (setting [8]) it was 12%; in assay [4] (at 50.0 µM), 6.9%. In addition, the growth inhibition in assay [5] (setting [7]) is 67%; in assay [5] (setting [8]), 95% (active); in assay [5] (at 50.0 µM) it was 48.4%; in assay [6] (setting [7]), 16%; in assay [6] (setting [8]) it was 89% (active); in assay [6] (at 50.0 µM), 44.5%.

Source of the values: PubChem BioAssay (NCI).
